Results filed as inconclusive are left out. Active and inactive are the calls of the source. Rule for the calls, unless noted: active = hit-call score of the fitted dose curve at least 0.9, where 1 is the maximum; inactive = score below 0.9.

Assay [1] is described as follows: ATG_NF_kB_CIS: Attagene CIS-FACTORIAL HepG2 Assay for human Nuclear Factor Kappa B (NF-kB) (AID 2282991). The following applies: HepG2 Attagene cis-factorial NF-kB reporter mRNA; actives raise or lower the signal. Summed up: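 Measures mRNA induction of an NF-kB-responsive cis-element reporter in HepG2 cells transfected with multiple reporter units, sampled 24 h post-dosing; quantified by fluorescence after RT-PCR and capillary electrophoresis, fitted for activation or inhibition against DMSO.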

The nature of assay [2]: ATG_NRF2_ARE_CIS: Attagene CIS-FACTORIAL HepG2 Assay for human Nuclear Factor Erythroid 2 Related Factor 2 (NFR2) response to Antioxidant Response Elements (ARE) (AID 2282992). The following applies: HepG2 Attagene ARE/NRF2 reporter, transcription factor activity; actives raise or lower the signal. Summed up: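 Endogenous transcription factor activity read out as reporter transcript levels (RT-PCR plus capillary electrophoresis, fluorescence) in transiently transfected HepG2 cells. Measured at 24 h after dosing; gain or loss of signal fitted versus DMSO.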

Assay [3] is described as follows: ATG_Oct_MLP_CIS: Attagene CIS-FACTORIAL HepG2 Assay for human Octamer-Binding Transcription Factor (Oct) (AID 2282993). The following applies: HepG2 Attagene cis-factorial Oct reporter, mRNA; actives raise or lower the signal. Summed up:
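Transient MRTU transfection of HepG2 → 24 h compound treatment → RNA isolation, reverse transcription, PCR → 6-FAM primer extension, HpaI digest → capillary electrophoresis. Activity fitted both directions against DMSO.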

Assay [4] has as its target Cellular tumor antigen p53 (Homo sapiens) (UniProt P04637). The experiment in a line: ATG_p53_CIS: Attagene CIS-FACTORIAL HepG2 Assay for human p53 Transcription Factor (AID 2282994). The following applies: HepG2 p53 cis-element reporter, Attagene mRNA; actives raise or lower the signal. Summed up:
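Endogenous p53 activity read in transiently transfected HepG2 from a cis-element-driven reporter transcript after 24 h exposure. RNA reverse-transcribed, PCR-amplified, fluorescently labelled and sized by capillary electrophoresis; gain or loss fitted against DMSO baseline.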

Assay [5] can be described thus: BSK_3C_TissueFactor: BioMAP Diversity Plus: 3C Assay for Tissue Factor Biomarker Activity (AID 2282997). The settings on record: BioMAP 3C HUVEC, tissue factor biomarker readout; actives raise or lower the signal. Summed up:
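In this endothelial system, HUVEC are treated for 24 h and Tissue Factor is assessed by ELISA, normalised to DMSO.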

Assay [6] in a line: BSK_3C_uPAR: BioMAP Diversity Plus: 3C Assay for Urokinase-type plasminogen activator receptor (uPAR) Biomarker Activity (AID 2282998). The following applies: BioMAP 3C HUVEC, uPAR biomarker ELISA; actives raise or lower the signal. Summed up:
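ELISA readout of uPAR on human vascular endothelium (umbilical vein primary cells), taken 24 h after chemical dosing. Increases and decreases are both fitted relative to DMSO vehicle.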
Background: ELISA stands for enzyme-linked immunosorbent assay.

Assay [7] can be described thus: BSK_3C_VCAM1: BioMAP Diversity Plus: 3C Assay for Vascular cell adhesion molecule 1 (VCAM1) Biomarker Activity (AID 2282999). The settings on record: BioMAP 3C HUVEC, VCAM1 ELISA, cytokine-stimulated; actives raise or lower the signal. Summed up:
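HUVEC primary cells, 24 h compound exposure; VCAM-1 by ELISA; gain/loss of signal fitted bidirectionally vs DMSO baseline.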

A short description of assay [8]: BSK_4H_Eotaxin3: BioMAP Diversity Plus: 4H Assay for Eotaxin 3 Biomarker Activity (AID 2283000).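 For outcome: CCL26 protein level quantified by ELISA in parallel with SRB cytotoxicity check.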 The settings on record: primary human endothelial cells (HUVEC); actives raise or lower the signal. Summed up: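 ELISA quantitation of CCL26 (Eotaxin-3) protein from chemically dosed human vascular endothelial cells at 24 h; increases and decreases both scored relative to DMSO-treated baseline.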

In assay [9] the target is human Peroxisome Proliferator-activated Receptor alpha (PPARa), PPARA (gene 5465) (UniProt Q07869). The experiment in a line: ATG_PPARa_TRANS: Attagene TRANS-FACTORIAL HepG2 Assay for human Peroxisome Proliferator-activated Receptor alpha (PPARa) (AID 2283001; active = hit-call score of the fitted dose curve at least 0.9, where 1 is the maximum). Summed up:
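Transient HepG2 transfection, GAL4-UAS reporters, NR-Gal4 chimeras; 24 h compound exposure. Readout: reporter transcripts by RT-PCR, 6-FAM primer extension, HpaI digest, capillary electrophoresis. Positive direction vs DMSO baseline.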

Read-out in assay [10]: Intercellular Adhesion Molecule 1 (ICAM1), ICAM1 (gene 3383)
The experiment in a line: BSK_3C_ICAM1: BioMAP Diversity Plus: 3C Assay for Intercellular Adhesion Molecule 1 (ICAM1) Biomarker Activity (AID 2283003). The settings on record: primary human endothelial cells (HUVEC); actives raise or lower the signal. Summed up: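 ELISA read-out of ICAM-1; HUVEC (primary human), 3C system, 24 h post-dosing; bidirectional fit vs DMSO baseline.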

The target in assay [11] is human Retinoic Acid Receptor beta (RARb), RARB (gene 5915) (UniProt P10826). The experiment in a line: ATG_RARb_TRANS: Attagene TRANS-FACTORIAL HepG2 Assay for human Retinoic Acid Receptor beta (AID 2283004; active = hit-call score of the fitted dose curve at least 0.9, where 1 is the maximum). Summed up:
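Fluorescent capillary-electrophoresis detection of GAL4-UAS reporter mRNA defines the endpoint, with induction over DMSO-treated wells scored as activity. Transiently transfected human hepatoma HepG2 cells expressing exogenous NR–Gal4 proteins are exposed to test chemicals for 24 h.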

The target of assay [12] is Retinoic acid receptor alpha (Homo sapiens) (UniProt P10276). The experiment in a line: ATG_RARa_TRANS: Attagene TRANS-FACTORIAL HepG2 Assay for human Retinoic Acid Receptor alpha (RARa) (AID 2283005; active = hit-call score of the fitted dose curve at least 0.9, where 1 is the maximum). Summed up: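 HepG2 transiently transfected with multiplex GAL4-UAS reporter units including a human RARa–GAL4 chimera; 24 h compound exposure. Reporter mRNA quantified by RT-PCR, 6-FAM labeling and capillary electrophoresis; gain of signal versus DMSO.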

Assay [13] can be described thus: BSK_3C_Proliferation: Cell Proliferation Assessment in the BioMAP Diversity Plus: 3C Assay (AID 2283006).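 For AC50: potency may reflect either rise or fall in cell number versus DMSO.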 The following applies: primary human endothelial cells (HUVEC). Summed up:
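HUVEC, sub-confluent; 48 h chemical exposure; 10% TCA fix, 0.1% SRB stain, A560 total protein. Gain or loss of signal fitted both directions vs DMSO control.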

The target in assay [14] is Peroxisome proliferator-activated receptor gamma (Homo sapiens) (UniProt P37231). The experiment in a line: ATG_PPARg_TRANS: Attagene TRANS-FACTORIAL HepG2 Assay for human Peroxisome Proliferator-activated Receptor-gamma (PPARg) (AID 2283007; active = hit-call score of the fitted dose curve at least 0.9, where 1 is the maximum). Summed up: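 Gain-of-signal endpoint relative to DMSO, derived from reporter mRNA levels quantified by RT-PCR and capillary electrophoresis. Cells were HepG2 transiently expressing a chimeric NR-Gal4 construct with GAL4-UAS reporters, exposed to chemicals for 24 h.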

Assay [15] concerns the target Nuclear receptor subfamily 1 group I member 2 (Homo sapiens) (UniProt O75469). The experiment in a line: ATG_PXR_TRANS: Attagene TRANS-FACTORIAL HepG2 Assay for human Pregnane X Receptor (PXR) (AID 2283008; active = hit-call score of the fitted dose curve at least 0.9, where 1 is the maximum). Summed up: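 Transactivation by exogenous PXR–GAL4 fusion measured as reporter transcript induction after 24 h compound treatment of transfected human HepG2 cells. Read-out via RT-PCR and capillary electrophoresis of labelled fragments, fitted upward relative to DMSO.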

The target in assay [16] is human Retinoic Acid Receptor gamma (RARg), RARG (gene 5916) (UniProt P13631). The experiment in a line: ATG_RARg_TRANS: Attagene TRANS-FACTORIAL HepG2 Assay for human Retinoic Acid Receptor gamma (RARg) (AID 2283009; active = hit-call score of the fitted dose curve at least 0.9, where 1 is the maximum;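 for AC50: AC50 is for reporter induction above DMSO meaning RARg activation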). Summed up: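 Readout: reporter transcript levels via RT-PCR, 6-FAM primer-extension labelling, HpaI digestion and capillary electrophoresis. Cells: HepG2 carrying transfected RARg-GAL4 chimera plus UAS reporter set. Dosing 24 h; DMSO negative control.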

Assay [17] addresses Retinoic acid receptor RXR-alpha (Homo sapiens) (UniProt P19793). The experiment in a line: ATG_RXRa_TRANS: Attagene TRANS-FACTORIAL HepG2 Assay for human Retinoid X Receptor alpha (RXRa) (AID 2283012; active = hit-call score of the fitted dose curve at least 0.9, where 1 is the maximum). Summed up:
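Read-out: fluorescent reporter-transcript fragments quantified by capillary electrophoresis after RT-PCR. Transiently transfected HepG2 cells carrying GAL4-UAS reporters and NR-GAL4 chimeras were exposed to chemical for 24 h; activity scored as increase over DMSO.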

For assay [18], the target named is human Peroxisome Proliferator-activated Receptor delta (PPARd), PPARD (gene 5467) (UniProt Q03181). The experiment in a line: ATG_PPARd_TRANS: Attagene TRANS-FACTORIAL HepG2 Assay for human Peroxisome Proliferator-activated Receptor delta (PPARd) (AID 2283002; active = hit-call score of the fitted dose curve at least 0.9, where 1 is the maximum). Summed up:
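HepG2 cells transiently transfected with GAL4-UAS multiplexed reporter units driven by exogenous chimeric NR-GAL4 proteins; 24 h compound exposure. Reporter mRNA measured by RT-PCR, 6-FAM primer extension, HpaI digestion and capillary electrophoresis; gain of signal fitted relative to DMSO.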

The target of assay [19] is human RAR-related Orphan Receptor beta (RORb), RORB (gene 6096) (UniProt Q92753). The experiment in a line: ATG_RORb_TRANS: Attagene TRANS-FACTORIAL HepG2 Assay for human RAR-related Orphan Receptor beta (RORb) (AID 2283010; active = hit-call score of the fitted dose curve at least 0.9, where 1 is the maximum). Summed up: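 HepG2, transient MRTU transfection (GAL4-UAS reporters, exogenous NR-Gal4 chimeras); 24 h compound exposure; total RNA → RT-PCR → 6-FAM primer extension → HpaI digest → CE fluorescence. Positive direction vs DMSO baseline.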
human RAR-related Orphan Receptor beta (RORb), RORB (gene 6096), sequence (Q92753 whole entry, looked up, the tested form may be a part): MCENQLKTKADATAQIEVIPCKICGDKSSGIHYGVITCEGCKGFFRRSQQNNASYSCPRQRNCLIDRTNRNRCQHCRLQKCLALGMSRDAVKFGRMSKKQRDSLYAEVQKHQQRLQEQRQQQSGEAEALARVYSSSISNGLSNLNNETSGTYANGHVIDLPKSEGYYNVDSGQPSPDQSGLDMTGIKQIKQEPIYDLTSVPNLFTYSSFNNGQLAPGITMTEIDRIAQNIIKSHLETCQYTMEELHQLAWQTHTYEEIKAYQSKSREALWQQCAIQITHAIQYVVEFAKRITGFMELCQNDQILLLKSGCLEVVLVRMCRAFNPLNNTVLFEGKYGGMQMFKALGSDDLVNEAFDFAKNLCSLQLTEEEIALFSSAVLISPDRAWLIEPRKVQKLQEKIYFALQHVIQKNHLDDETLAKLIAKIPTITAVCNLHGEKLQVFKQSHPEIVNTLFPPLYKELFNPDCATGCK

human Retinoic Acid Receptor beta (RARb), RARB (gene 5915), sequence (P10826 whole entry, looked up, the tested form may be a part): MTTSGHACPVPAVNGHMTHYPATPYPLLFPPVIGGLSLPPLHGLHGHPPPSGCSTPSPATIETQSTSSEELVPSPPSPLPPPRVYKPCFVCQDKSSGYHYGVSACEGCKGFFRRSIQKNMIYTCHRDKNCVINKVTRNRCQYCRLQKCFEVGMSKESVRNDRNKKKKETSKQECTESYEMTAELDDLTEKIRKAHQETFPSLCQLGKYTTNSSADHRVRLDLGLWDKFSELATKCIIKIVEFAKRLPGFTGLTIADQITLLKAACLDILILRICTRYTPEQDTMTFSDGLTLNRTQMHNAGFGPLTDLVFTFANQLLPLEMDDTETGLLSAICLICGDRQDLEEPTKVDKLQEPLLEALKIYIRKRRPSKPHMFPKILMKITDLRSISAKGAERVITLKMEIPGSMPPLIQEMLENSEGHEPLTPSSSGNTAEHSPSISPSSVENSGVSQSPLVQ
Cellular tumor antigen p53 (Homo sapiens), sequence (P04637 whole entry, looked up): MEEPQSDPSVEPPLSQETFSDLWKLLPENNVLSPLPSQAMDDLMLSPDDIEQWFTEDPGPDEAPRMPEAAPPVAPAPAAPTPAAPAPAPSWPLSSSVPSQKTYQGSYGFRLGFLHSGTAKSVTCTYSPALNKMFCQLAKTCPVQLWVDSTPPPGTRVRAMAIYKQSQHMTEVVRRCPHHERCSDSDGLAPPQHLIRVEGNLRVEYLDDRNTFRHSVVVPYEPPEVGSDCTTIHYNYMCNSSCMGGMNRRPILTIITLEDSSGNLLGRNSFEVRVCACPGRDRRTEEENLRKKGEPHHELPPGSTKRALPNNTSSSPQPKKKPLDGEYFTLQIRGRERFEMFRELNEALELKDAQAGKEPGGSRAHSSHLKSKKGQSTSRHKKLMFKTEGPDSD
human Peroxisome Proliferator-activated Receptor alpha (PPARa), PPARA (gene 5465), sequence (Q07869 whole entry, looked up, the tested form may be a part): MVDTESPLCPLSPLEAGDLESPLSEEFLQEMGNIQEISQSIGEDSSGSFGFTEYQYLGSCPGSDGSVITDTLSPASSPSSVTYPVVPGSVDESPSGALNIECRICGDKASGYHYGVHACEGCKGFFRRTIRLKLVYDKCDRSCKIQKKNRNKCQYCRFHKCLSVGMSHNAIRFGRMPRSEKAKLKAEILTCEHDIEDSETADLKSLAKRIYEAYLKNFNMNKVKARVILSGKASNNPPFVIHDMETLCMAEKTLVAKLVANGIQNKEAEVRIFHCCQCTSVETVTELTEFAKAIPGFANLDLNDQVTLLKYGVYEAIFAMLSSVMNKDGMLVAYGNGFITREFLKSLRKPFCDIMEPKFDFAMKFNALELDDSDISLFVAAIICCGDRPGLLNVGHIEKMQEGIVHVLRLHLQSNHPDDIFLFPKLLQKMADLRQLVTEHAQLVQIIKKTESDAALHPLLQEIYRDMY
human Peroxisome Proliferator-activated Receptor delta (PPARd), PPARD (gene 5467), sequence (Q03181 whole entry, looked up, the tested form may be a part): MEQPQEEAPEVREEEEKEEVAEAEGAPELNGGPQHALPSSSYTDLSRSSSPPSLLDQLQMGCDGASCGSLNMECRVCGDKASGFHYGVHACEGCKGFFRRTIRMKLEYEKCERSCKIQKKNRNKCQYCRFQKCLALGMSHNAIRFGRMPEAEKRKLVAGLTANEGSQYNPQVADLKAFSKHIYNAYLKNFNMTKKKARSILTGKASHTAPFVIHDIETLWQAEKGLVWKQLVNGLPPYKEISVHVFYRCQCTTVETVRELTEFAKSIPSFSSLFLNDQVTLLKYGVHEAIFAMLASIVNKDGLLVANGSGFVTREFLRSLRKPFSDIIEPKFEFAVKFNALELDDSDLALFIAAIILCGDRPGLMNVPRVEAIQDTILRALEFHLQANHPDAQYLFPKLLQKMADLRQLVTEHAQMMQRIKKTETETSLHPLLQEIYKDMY
Peroxisome proliferator-activated receptor gamma (Homo sapiens), sequence (P37231 whole entry, looked up, the tested form may be a part): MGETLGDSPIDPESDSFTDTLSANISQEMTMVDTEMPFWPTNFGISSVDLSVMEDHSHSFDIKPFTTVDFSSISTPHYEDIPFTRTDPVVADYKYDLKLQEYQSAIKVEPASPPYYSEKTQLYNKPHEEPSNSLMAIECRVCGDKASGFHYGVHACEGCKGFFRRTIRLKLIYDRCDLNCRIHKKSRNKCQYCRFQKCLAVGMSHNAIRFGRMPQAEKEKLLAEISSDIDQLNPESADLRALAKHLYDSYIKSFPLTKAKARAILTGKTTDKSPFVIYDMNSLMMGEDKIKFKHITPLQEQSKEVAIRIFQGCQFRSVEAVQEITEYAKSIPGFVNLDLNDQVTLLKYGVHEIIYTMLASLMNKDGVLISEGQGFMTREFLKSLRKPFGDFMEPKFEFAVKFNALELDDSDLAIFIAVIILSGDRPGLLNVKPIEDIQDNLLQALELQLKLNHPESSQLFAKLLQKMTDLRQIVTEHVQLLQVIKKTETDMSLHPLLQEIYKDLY
Nuclear receptor subfamily 1 group I member 2 (Homo sapiens), sequence (O75469 whole entry, looked up, the tested form may be a part): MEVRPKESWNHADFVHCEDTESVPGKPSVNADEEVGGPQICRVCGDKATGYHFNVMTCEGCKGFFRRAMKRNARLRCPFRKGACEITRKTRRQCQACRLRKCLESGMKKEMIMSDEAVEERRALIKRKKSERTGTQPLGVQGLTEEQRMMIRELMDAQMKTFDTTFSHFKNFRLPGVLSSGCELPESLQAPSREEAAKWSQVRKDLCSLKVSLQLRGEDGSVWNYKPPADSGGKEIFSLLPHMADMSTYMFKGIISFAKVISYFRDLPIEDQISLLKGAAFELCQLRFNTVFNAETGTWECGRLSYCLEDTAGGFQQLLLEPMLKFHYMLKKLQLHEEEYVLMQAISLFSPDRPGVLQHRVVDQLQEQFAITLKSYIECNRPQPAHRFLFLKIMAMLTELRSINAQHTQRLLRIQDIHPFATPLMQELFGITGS
Retinoic acid receptor RXR-alpha (Homo sapiens), sequence (P19793 whole entry, looked up, the tested form may be a part): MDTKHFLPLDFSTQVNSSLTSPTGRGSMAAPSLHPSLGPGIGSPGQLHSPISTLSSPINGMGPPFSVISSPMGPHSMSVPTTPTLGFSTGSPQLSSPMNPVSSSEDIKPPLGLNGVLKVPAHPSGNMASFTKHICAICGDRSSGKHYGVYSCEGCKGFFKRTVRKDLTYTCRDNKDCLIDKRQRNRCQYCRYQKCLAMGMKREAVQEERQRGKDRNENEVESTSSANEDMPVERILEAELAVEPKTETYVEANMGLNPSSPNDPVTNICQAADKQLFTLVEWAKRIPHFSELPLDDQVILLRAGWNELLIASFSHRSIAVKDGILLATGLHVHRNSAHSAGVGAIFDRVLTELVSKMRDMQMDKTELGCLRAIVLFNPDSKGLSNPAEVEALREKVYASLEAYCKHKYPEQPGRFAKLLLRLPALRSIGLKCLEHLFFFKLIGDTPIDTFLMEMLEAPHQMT
Retinoic acid receptor alpha (Homo sapiens), sequence (P10276 whole entry, looked up, the tested form may be a part): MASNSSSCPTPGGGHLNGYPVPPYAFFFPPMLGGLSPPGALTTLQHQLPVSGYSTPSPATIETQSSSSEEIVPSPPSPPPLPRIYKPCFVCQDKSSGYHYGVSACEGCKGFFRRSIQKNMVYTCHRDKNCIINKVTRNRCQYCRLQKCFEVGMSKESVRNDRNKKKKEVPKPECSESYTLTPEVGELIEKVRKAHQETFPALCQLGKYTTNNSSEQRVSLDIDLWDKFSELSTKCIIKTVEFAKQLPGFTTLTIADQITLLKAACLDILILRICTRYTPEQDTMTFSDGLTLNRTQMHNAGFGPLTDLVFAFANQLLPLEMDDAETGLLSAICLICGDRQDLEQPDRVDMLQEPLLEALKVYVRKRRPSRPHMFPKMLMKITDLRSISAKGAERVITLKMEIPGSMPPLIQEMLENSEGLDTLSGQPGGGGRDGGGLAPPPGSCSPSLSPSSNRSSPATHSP
human Retinoic Acid Receptor gamma (RARg), RARG (gene 5916), sequence (P13631 whole entry, looked up, the tested form may be a part): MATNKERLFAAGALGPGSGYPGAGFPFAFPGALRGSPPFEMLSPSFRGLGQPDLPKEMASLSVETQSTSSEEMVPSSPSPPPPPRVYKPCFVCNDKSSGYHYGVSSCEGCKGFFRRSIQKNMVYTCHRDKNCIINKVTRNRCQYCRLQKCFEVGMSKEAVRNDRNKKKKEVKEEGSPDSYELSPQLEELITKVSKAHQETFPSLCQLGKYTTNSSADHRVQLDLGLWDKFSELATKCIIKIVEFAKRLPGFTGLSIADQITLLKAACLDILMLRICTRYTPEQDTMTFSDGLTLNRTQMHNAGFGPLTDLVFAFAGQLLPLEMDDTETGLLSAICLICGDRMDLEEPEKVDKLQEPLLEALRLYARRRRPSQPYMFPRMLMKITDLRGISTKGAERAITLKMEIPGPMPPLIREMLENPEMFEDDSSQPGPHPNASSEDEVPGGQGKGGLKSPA

As for `Cc1ccc2nc3sc(=O)sc3nc2c1`, the outcome in assay [1], in assay [4], in assay [5], in assay [9], in assay [11] and in assay [12] was inactive. Besides, in assay [17], the compound was called inactive. The AC50 in assay [2] is 4.06 µM (active); in [3] it was 6.95 µM (active); in [6] it was 3.43 µM (active); in assay [7], 7.59 µM (active); in [8] it was 5.95 µM (active); in [10], 7.74 µM (active). The AC50 in [13] is 7.3 µM (active); in assay [14], 2 µM (active); in assay [15], 6.31 µM (active); in [16] it was 17.7 µM (active).
Regarding `CCOP(=O)(OCC)OC(=CCl)c1ccc(Cl)cc1Cl`, the result in assay [1], in assay [3], in [4], in assay [7], in [18] and in [10] was inactive. Further, in assay [11], the compound was classed as inactive. Besides, the concentration at half-maximal activity (AC50) in assay [2] is 7.84 µM (active); in assay [5], 20 µM (active); in [6] it was 31.5 µM (active); in assay [8], 30.9 µM (active); in assay [13], 28.9 µM (active); in [14], 27.4 µM (active). Also, in [15], the AC50 is 0.62 µM (active).
As to `N#Cc1ccncc1`, the call in [1], in assay [2], in assay [3], in assay [4], in assay [9] and in [18] was inactive. The compound was classed as inactive in [11], in [12], in assay [15], in [16], in assay [19] and in assay [17].
`Oc1ccc(Cc2ccc(O)cc2)cc1`: the outcome in assay [1], in [3], in [4], in [5], in assay [6] and in assay [7] was inactive. In addition, the outcome in assay [8], in assay [9], in assay [18], in assay [10], in assay [13] and in assay [15] was inactive. Further, the call in assay [17] was inactive. For the same compound, the AC50 in assay [2] was 100 µM (active); in [14] it was 15.8 µM (active).

The term AC50 denotes the midpoint of the concentration-response curve, whichever way the signal moves.

The values are drawn from PubChem BioAssay (EPA / NIEHS).
